Pf growth 48h = Primary qHTS for delayed death inhibitors of the malarial parasite plastid, 48 hour incubation; 310,000 tested, 5.9% active; P. falciparum luciferase growth in erythrocytes, 48 h; AID 504832, 2011; Potency, µM (highest dose often 28.7 µM), without a hit: at the top dose activity change, negative = inhibition, hits mostly inhibitors; note: potency is the fitted concentration of half-maximal effect; % is set by controls: 0 for no effect and ±100 for the full control effect
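In quantitative HTS format, infected erythrocytes bearing luciferase-reporter parasites were treated for a single generation at 37 C. Luminescence after adding detection reagent served as the growth measure.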
Shiga toxin inh = A qHTS for Small Molecule Inhibitors of Shiga Toxin | Vero cells, Shiga toxin protein synthesis inhibition reporter | inhibition, % at 38.7 µM | 290,000 tested, 9.2% active; in the data active = inhibition mostly above about 28%, no sharp cut-off; inactive = mostly below about 43%; note: 0% is about no effect
CHX counter = Cycloheximide Counterscreen for Small Molecule Inhibitors of Shiga Toxin; cell reporter, cycloheximide protein synthesis inhibition counterscreen; max response, %; 300,000 tested, 12% active; in the data active = max response mostly above about 13%, no sharp cut-off; inactive = mostly below about 14%; note: read at 38.3 µM for the half of the compounds with a filed dose; 0% is about no effect
Pf growth 96h = Primary qHTS for delayed death inhibitors of the malarial parasite plastid, 96 hour incubation; P. falciparum luciferase reporter growth, 96 h; 320,000 tested, 6.9% active; Potency, µM (doses to about 28.7 µM), without a hit: top-dose activity change, negative = inhibition, most hits filed as inhibitors; note: potency is the fitted concentration of half-maximal effect; % is set by controls: 0 for no effect and ±100 for the full control effect
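Compounds incubated with erythrocytes infected by luciferase-expressing P. falciparum (2% hematocrit, 0.05% parasitemia final) for 96 hours, 37 C in 5% CO2. Growth inhibition scored as decreased luciferase luminescence.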
LmPK inh = qHTS Assay for Inhibitors of Leishmania Mexicana Pyruvate Kinase (LmPK); 290,000 tested, 0.37% active; Q27686; AID 1721, 2009; purified LmPK, Kinase-Glo ATP luminescence, 1 h; Potency, µM (doses to about 57.5 µM), for the others: top-dose activity change, negative = inhibition, actives largely listed as inhibitors; note: potency is the fitted concentration of half-maximal effect; % is set by controls: 0 for no effect and ±100 for the full control effect
Target sequence (Q27686 whole entry, looked up): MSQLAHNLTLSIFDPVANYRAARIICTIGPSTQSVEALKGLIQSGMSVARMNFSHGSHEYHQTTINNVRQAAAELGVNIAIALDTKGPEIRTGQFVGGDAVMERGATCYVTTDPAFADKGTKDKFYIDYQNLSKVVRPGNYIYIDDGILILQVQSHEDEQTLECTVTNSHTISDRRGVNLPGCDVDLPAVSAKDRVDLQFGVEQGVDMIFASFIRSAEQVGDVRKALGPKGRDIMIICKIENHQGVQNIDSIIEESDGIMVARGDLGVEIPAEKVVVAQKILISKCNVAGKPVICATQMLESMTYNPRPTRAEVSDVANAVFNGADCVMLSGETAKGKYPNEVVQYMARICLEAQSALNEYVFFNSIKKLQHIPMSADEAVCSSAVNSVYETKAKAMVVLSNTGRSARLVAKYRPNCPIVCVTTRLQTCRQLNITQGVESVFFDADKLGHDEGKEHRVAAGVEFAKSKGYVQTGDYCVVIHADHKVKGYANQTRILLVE
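Kinase-Glo luminescence read after 1 h RT reaction of 0.1 nM LmPK with 0.5 mM PEP and 0.1 mM ADP. Activity scaled between uninhibited and enzyme-free controls.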
The depositor's hits bear a star; ? = inconclusive; / = no result given; + = active, no number; ! = not active in a repeat; [ ] = remark or other dose. Compounds with a hit are over-represented: about 22% of the library has one in this group of screens. Unless noted, calls come from the whole dose curve; as a rule, active = well fitted inhibition curve with a large enough effect; inconclusive = small, poorly fitted or top-dose-only effect, or another doubt; inactive = no such curve, though single readings can be large or run the other way.

SMILES | Pf growth 48h | Shiga toxin inh | CHX counter | Pf growth 96h | LmPK inh
c1ccc(-c2nnc(OCc3cccnc3)c3ccccc23)cc1 | -6.2% | -5.8 | 1.7 | -18.8% | 1.2%
OCC1(Cc2ccccc2Cl)CCN(C/C=C/c2ccccc2)CC1 | 11.7µM* | -3.7 | -0.7 | 3.3% | 4.4%
CC1CCN(S(=O)(=O)N2CCN(C(=O)c3ccc4c(c3)OCO4)CC2)CC1 | 1.0% | -2.6 | -6.4 | ? | -2.4%
Cc1cc(C)c2nc(NC(=O)c3ccc(OCC4CCCO4)cc3)sc2c1 (stereo not given) | 106.7% | 64.7* | 31.4* | ? | 0.3%
CN(Cc1ccc(Cl)cc1)C(=O)c1ccc2ccccc2n1 | 30.8% | -8.1 | -2.7 | 0.0% | 0.2%
CCc1nn(CC(=O)NCc2cccnc2)c(=O)c2cc3occc3n12 | 23.6% | 10.5 | -1.2 | 10.4µM* | -10.4%
CCSc1nnc(NC(=O)CC(C)C)s1 | 66.5% | 27.9 | 18.4* | 37.4% | -6.4%
CN(C)c1ccc(/C=N/NC(=O)c2ccc3c(c2)OCO3)cc1 | 41.4% | 91.4* | 38.9* | 213.9% | -13.4%
O=C(NCc1cccs1)c1ccc(N2CCCCC2)nc1 | ? | 112.1* | 53.1* | -21.8% | -7.2%
COc1ccc(Cn2nnc3c(=O)[nH]c(C4CCCN(C(=O)c5ccccc5)C4)nc32)cc1 (stereo not given) | ? | -1.9 | -0.6 | 11.7µM* | 3.4%
Nc1ccc(N2CCOCC2)cc1C(F)(F)F | 9.3% | -33.7 | -3.0 | 1.4% | -1.1%
O=C(c1cc(COc2ccc3ncccc3c2)on1)N1CCC[C@H]1CO | -6.2% | 56.3* | 33.8* | ? | -1.4%
CCC(=O)Nc1cccc(NC(=O)c2cc3ccccc3o2)c1 | 63.9% | 99.6* | 45.0* | 35.8% | ?
COc1ccc(CNCc2cccc(Oc3ccccc3)c2)cc1 | 73.1% | 3.4 | 1.7 | 3.7µM* | 4.2%
COCCCNC(=O)C1CCC(=O)N1Cc1ccccc1Cl (stereo not given) | 23.7% | -9.2 | -0.8 | 11.7µM* | 6.2%
COc1ccc(OC)c(N(CC(=O)NCCSCc2ccc(C)cc2)S(C)(=O)=O)c1 | -8.8% | / | -1.5 | -21.7% | 7.1%
C=CCOC(=O)c1ccc(-n2cnc(C)n2)nc1 | 13.0% | 54.1 | -1.4 | 42.1% | -6.3%
COc1ccc([C@@H]2CC(=O)c3c(O)cc(O[C@@H]4O[C@H](CO)[C@@H](O)[C@H](O)[C@H]4O[C@@H]4O[C@@H](C)[C@H](O)[C@@H](O)[C@H]4O)cc3O2)cc1 | / | -6.5 | -3.0 | / | /
COc1ccc2oc(=N)c(C(=O)Nc3ccccc3Cl)cc2c1 | 44.6% | 48.6* | 38.6* | 78.5% | -0.2%
CCN(CC(=O)NCc1ccc(F)cc1)C(=O)c1oc2ccccc2c1C | ? | 10.9 | 12.0 | 17.4% | 6.9%
CC(C)c1ccc(NC(=O)CCS(=O)(=O)c2cccc3nonc23)cc1 | 7.0% | 33.0 | -2.2 | -10.9% | 2.5%
COc1ccc(OCC(=O)Nc2cc(S(=O)(=O)N3CCCC3)ccc2Cl)cc1 | 18.1% | / | / | 0.1% | /
O=C(CSc1ccc(-c2cccc([N+](=O)[O-])c2)nn1)N1CCCC1 | -25.7% | 25.2 | 30.2 | ? | -0.1%[11.5 µM]
Cc1cccc(C)c1OCCCN1CCCC1 | / | -22.2 | -3.8 | 177.4% | 2.9%
COc1ccccc1NC1=C(N2CCCCC2)C(=O)c2ccccc2C1=O | 0.0465µM* | 37.7 | 23.2* | 0.0928µM* | -7.9%
SMILES | Pf growth 48h | Shiga toxin inh | CHX counter | Pf growth 96h | LmPK inh
CCc1ccc(C(C)NC(=S)NCc2ccc(F)cc2)cc1 (stereo not given) | 13.1µM* | 7.6 | 11.5 | 14.7µM* | 6.7%
C[C@]12C(=O)N(c3ccccc3)C(=O)N1[C@@H]1c3ccccc3OC[C@@H]1[C@H]2c1ccccc1 | ? | 6.4 | 7.9 | 3.6% | -1.7%
CCOc1ccccc1OCCCC(=O)NNC(=O)c1cc(C)oc1C | -0.8% | / | / | 6.3% | /
CC(=O)Nc1ccc(NC(=O)c2ccc(N(C)S(=O)(=O)c3ccc(C)cc3)cc2)cc1 | 0.8% | -31.4 | -1.4 | 10.4µM* | -6.8%
O=C(CSc1nc(=O)n(CCN2CCOCC2)c2c1CCCC2)Nc1ccc(F)cc1F | ? | / | / | -8.2% | /
CC(C)c1cc(CNC(=O)c2ccc(OC3CCN(Cc4ccccn4)CC3)cc2)on1 | -1.9% | -1.0 | 13.4 | ? | -3.8%
O=C1[C@@H]2Cc3c([nH]c4ccccc34)C(c3ccccc3)N2C(=O)CN1C1CC1 (stereo not given in full) | ? | -6.1 | -3.6 | ? | -5.4%
Cn1c(CN2CCN(C(=O)c3ccccc3)CC2)nc2cc([N+](=O)[O-])ccc21 | 20.4% | 46.2* | 18.6* | -3.2% | 1.0%
COc1ccccc1/C=N/n1nnnc1N | 36.4% | 19.3 | 2.5 | 114.0% | 1.0%
NS(=O)(=O)c1ccc(CCNC(=O)c2ccc3ccccc3n2)cc1 | 33.2% | 45.0* | 33.7* | 23.0% | 0.1%
Cn1c(CC(=O)Nc2ccccc2)nnc1SCC(=O)NC1CCCC1 | 0.0% | -9.6 | -7.9 | 35.7% | -2.5%
O=C(NCC(c1ccco1)N1CCCC1)c1cn(Cc2ccccc2)nc1-c1ccccc1 (stereo not given) | ? | / | / | 9.28µM* | /
COc1ccc(C(=O)c2ccccc2)c(O)c1 | ? | + | 25.8* | 15.1µM*! | 1.3%
CC(CCOS(N)(=O)=O)c1ccccc1 (stereo not given) | 0.0% | 3.5 | -3.6 | -11.7% | -4.0%
CC(=O)c1ccc(NC(=O)C2CCN(S(=O)(=O)c3cccs3)CC2)cc1 | ? | 43.7* | 43.8* | ? | 6.8%
CC(=O)N(C(C)=O)S(=O)(=O)c1ccc(N=NN2CCOCC2)cc1 | 30.7% | 9.2 | -1.4 | 2.3% | -3.6%
O=C(NCc1ccc2c(c1)OCO2)c1nc(Cn2cc(Br)cn2)no1 | 1.9% | -7.6 | 11.9 | 9.2% | 3.3%
O=C(CNc1cccc(S(=O)(=O)N2CCCC2)c1)Nc1ccc(F)cc1F | 8.28µM* | / | / | 9.28µM* | /
Cc1ccc(C)n1-c1ccc(N2CCOCC2)c([N+](=O)[O-])c1 | ? | 22.9 | -0.9 | ? | -3.7%
CCOC(CNc1ncnc2sc(-c3ccccc3)cc12)OCC | ? | 24.6 | 11.6* | ? | 3.6%
CN1CCN(C(=O)C(C(=O)c2ccc(F)cc2)n2ccccc2=O)CC1 (stereo not given) | 11.0% | 16.6 | -3.8 | 2.33µM* | -1.6%
O=C(C1=NNC2C(=O)N(c3ccccc3)C(=O)C12)c1nc(Cl)ccc1Cl (stereo not given) | 8.9% | -13.4 | -4.0 | 3.1% | -3.3%
COc1cc2c(=O)n(CCCC(=O)NCC3CCCO3)c(=O)n(CC(=O)c3ccc(F)cc3)c2cc1OC (stereo not given) | ? | -2.3 | 10.5 | -16.5% | 1.0%
COc1ccc(/C=N/Nc2nc3ccccc3c(=O)n2-c2ccccc2)cc1OC | 23.1% | 23.8 | 20.6* | ? | -13.9%
COc1ccccc1Nc1nnc(Cc2ccccc2)c(=O)[nH]1 | 21.6% | -1.8 | -1.6 | 11.7µM* | -0.1%[11.5 µM]
O=C(CN1CCCCC1)N/N=C/c1ccc(Cl)cc1 | 44.8% | 45.4* | 14.0* | 10.3% | -2.3%
CCOC(=O)c1sc(=NC(=O)CCS(=O)(=O)c2ccccc2)n(C)c1C | 0.7% | 1.0 | 7.5 | 5.3% | 5.3%
CCSc1n[nH]c(=S)s1 | 7.6% | -3.7 | -0.4 | 96.2% | 30.3%
CCOc1ccccc1/C=C/c1onc(C)c1S(=O)(=O)N1CCC(C(=O)NC(C)C)CC1 | ? | -1.1 | 1.3 | 56.8% | 3.0%
Cn1c(SCC(=O)c2ccc3c(c2)OCO3)nnc1-c1ccccn1 | 8.7% | 19.4 | 24.5 | / | -6.3%

Bioassay records: PubChem BioAssay, National Center for Advancing Translational Sciences (NCATS)
